Results with a measured potency or affinity are listed apart.

This assay relates to Cryptococcus neoformans. To be noted: Concentration 32 ug.mL-1; ASSAY_TEST Inhibition of Fungal Growth; detection method Resazurin; Absorption (OD600-OD570); plate type 384well; NBS; CORNING #3640.
One may read the Inhibition as the drop in the measured response relative to a control, in per cent. Take `CSC1=NC(=Cc2ccccc2)C(=O)N1C`: the Inhibition is on record as -9.15%. Turning to `CN(C)c1nc2nc3c(c(N)c2c(-c2ccccc2)c1C#N)CCCC3`, the Inhibition is listed as -62.72%. In the case of `C/C(Cc1ccccc1)=N/NC(=O)c1c[nH]c2ccc(O)cc12`, the Inhibition is given as 4.37%.

Turning to `CCCC(C)NNC(=O)c1cc2ccccc2[nH]1` (stereo not given), the Inhibition is recorded as -3.77%. As for `CCCCCCC(C)NNC(=O)c1cc2ccccc2[nH]1` (stereo not given), the Inhibition is listed as -2.85%. On to `N#CC1=C(Cl)Oc2ccc3ccccc3c2C1c1ccccc1` (stereo not given), for which the Inhibition is recorded as -4.84%. Then `Cc1[nH]c2ccc(OCc3ccccc3)cc2c1C(=O)NN`, with -5.65%; and `CN(C)c1nc(N)c(C#N)c(-c2ccccc2)c1C#N`, with -0.79%. For `Cn1c(CO)cc2cc(OCCCC3CCN(Cc4ccccc4)CC3)ccc21`, the Inhibition is -53.31%. Regarding `CC(=O)O[C@H]1CC[C@H](NC(=O)c2ccccc2)CC1`, the Inhibition is on record as -39.27%. Then `C#CC[n+]1ccccc1N.[Br-]`, with -3.96%; and `Cc1nc2c(cc1C#N)c(N)nn2C`, with -10.85%; and `N#Cc1c(N)nc(NCCCC2CCN(Cc3ccccc3)CC2)c(C#N)c1-c1ccccc1`, with -34.35%. As for `Nc1c2c(nc3c1CC(c1c(Cl)cccc1Cl)C(=O)N3)CCCC2` (stereo not given), the Inhibition is on record as -92.02%.

For the compound `O=C(NNCc1ccco1)c1cc2ccccc2[nH]1`, the Inhibition was -3.8%. Then `COc1ccc(-c2cc(-c3cc4ccc(F)cc4nc3Cl)cc(=O)[nH]2)cc1`, with -21.89%; and `O=C1OC(c2ccccc2)=NC1=Cc1ccc([N+](=O)[O-])cc1`, with -3.36%. For `C#CCN(C)Cc1cc2cc(OCCCC3CCN(Cc4ccc(C#N)cc4)CC3)ccc2n1C`, the Inhibition was -50.05%.

Take `CNC(=O)c1cc2cc(OCc3ccccc3)ccc2n1C`: the Inhibition is listed as -45.34%. Turning to `N#Cc1c(N)nc(NCCC2CCN(Cc3ccccc3)CC2)c(C#N)c1-c1ccccc1`, the Inhibition is on record as -17.88%.

In the case of `C#CCN(C)c1nc(N(C)CC#C)c(C#N)cc1C#N`, the Inhibition is -56.65%. On to `CC(=O)Oc1ccc(C=C2N=C(c3ccccc3)OC2=O)c(OC(C)=O)c1`, for which the Inhibition was -6.54%. Turning to `CCOc1nc2nc(C)c(C=C3CCN(Cc4ccccc4)CC3)cc2c(-c2ccccc2)c1C#N`, the Inhibition is -63.91%. The figure for `C#CCN(C)c1nc(NCC2CCN(Cc3ccccc3)CC2)c(C#N)c(-c2ccccc2)c1C#N.Cl` is 16.69%. For the compound `CS(=O)(=O)O[C@H]1CC[C@H](OS(C)(=O)=O)CC1`, the Inhibition was -30.83%. `CN(C)c1nc(Cl)c(C#N)c(-c2ccccc2)c1C#N`: the Inhibition is recorded as -9.38%. As to `COc1cccc(C2C(C#N)=C(N)Oc3[nH]nc(C)c32)c1` (stereo not given), the Inhibition is -0.28%. Turning to `Cl.OCC1CCN(Cc2ccccc2)CC1`, the Inhibition is on record as -2.26%.

In the case of `COc1cc(C2CC2(N)C(=O)O)ccc1O` (stereo not given), the Inhibition was -0.8%.

Take `COC(=O)/C(=C/c1ccc(O)cc1)NC(=O)c1ccccc1`: the Inhibition is listed as -3.07%. Then `N#Cc1cc(C#N)c(N2CCCC2)nc1N`, with -54.35%; and `COc1nc2ccccc2cc1C=O`, with -2.5%. Consider `CNCc1cc2ccccc2n1C.Cl`, for which the Inhibition is -5.12%. Turning to `Cl.Nc1c2c(nc3c1C(c1c(Cl)cccc1Cl)c1ccc4ccccc4c1O3)CCCC2` (stereo not given), the Inhibition is listed as -3.69%. With `Cc1ccc2nc(Cl)c(/C=N/OCc3ccccc3)cc2c1`, the Inhibition is listed as -9.27%.

Turning to `N#Cc1cc(C#N)c(NCCCC2CCN(Cc3ccccc3)CC2)nc1N`, the Inhibition is -57.65%. Take `O=C1NC(=S)N/C1=C\c1c[nH]c2ccccc12`: the Inhibition is -1.8%. On to `Cl.NC1(C(=O)O)CC1c1cccc(Cl)c1` (stereo not given), for which the Inhibition is on record as -0.59%.

On to `CCOC(N)=CC#N`, for which the Inhibition is -10.57%. Consider `COc1ccc(C2c3c(ccc4ccccc34)OC(=NBr)C2(Br)C#N)cc1` (stereo not given), for which the Inhibition is reported as -63.65%.

Values taken from ChEMBL document CHEMBL4513135, “CO-ADD screening of IQOG CSIS (Spain) compounds”.
